Measurements: PubChem BioAssay AID489025 (Southern Research Specialized Biocontainment Screening …, 2010)
About 790 (34%) of roughly 2,300 compounds were called active. This is one part of the list. Potency and affinity values are given separately. Unmarked numbers belong to inactive results. The rule behind the calls is not given here.

Assay: THP-1 cell cytotoxicity, dose response, cytotoxicity control for non-replicating M. tuberculosis project (AID 489025)
Details: THP-1 cell viability; series mostly up to 40 µM; viability: at the top concentration

SMILES	viability [%]
CC(=O)c1ccc(OCC(=O)Nc2ccc3c(c2)CCC3)cc1	90.6
Cc1nnc(N/N=C/c2ccc(-c3ccc(Br)cc3)o2)n1N	104
CC(=O)N(c1nnc(-c2ccc(C)cc2)s1)C1CCCC1	99.3
CC1=NN(C(=O)c2cc(C)nn2C)C(O)(C(F)(F)F)C1 (configuration not stated)	112
O=C(c1ccccc1[N+](=O)[O-])N1N=C(c2ccccc2)CC1(O)C(F)(F)F (configuration not stated)	85.2
CC1=NN(C(=O)c2csc(C(C)C)c2)C(O)(C(F)(F)F)C1 (configuration not stated)	109
CC1=NN(C(=O)CCCc2ccccc2)C(O)(C(F)(F)F)C1 (configuration not stated)	103
CCOC(=O)C1=C(C)NC(=O)NC1c1ccc(-c2ccc(F)cc2)o1 (configuration not stated)	100
COc1cccc(-c2nc(C=O)cs2)c1	99.6
CCOC(=O)c1cc(-c2cccc([N+](=O)[O-])c2)on1	95.3
CC(NC(=O)c1cccc(F)c1)C1CC2CCC1C2 (configuration not stated)	93.8
COc1ccc(CNC(=O)COC(=O)C2CC3C=CC2C3)cc1 (configuration not stated)	114
CCCCNC(=O)Nc1nnc(-c2ccc(Cl)cc2)o1	89.7
O=C(CCN1CCC(c2cccs2)=N1)c1cccs1	91.7
O=c1ccn(-c2ccccc2)[nH]1	120
COC(=O)c1ccc(CO/N=C/c2ccc(OC)cc2)o1	117
CCOC(=O)c1c(-c2ccc(C)o2)csc1NC(=O)CN1CCCCC1	76.7
Cc1ccc(C(=O)COC(=O)CCc2ccc(S(=O)(=O)N3CCCCC3)cc2)cc1	130
Cc1ccc(OCC(=O)N2CCCc3ccccc32)cc1	76
COc1cc2c(cc1OC)CN(CCC(=O)c1ccc(Br)cc1)CC2	94.5
COc1ccc(C(=O)CCNc2ccc(F)cc2)cc1	94.5
COc1ccc(C(O)CNc2ccc(C)cc2)cc1 (configuration not stated)	86.4
COc1ccc(C(C)NC(=O)CCc2ccccc2)cc1 (configuration not stated)	105
CC(C)Oc1ccc(CNC(=O)Oc2ccccc2)cc1	112
COc1ccc(OC(=O)C(C)N2C(=O)c3ccccc3C2=O)cc1 (configuration not stated)	123

SMILES	viability [%]
CN(C)Cc1ccccc1Sc1ccccc1Br	93
COC(=O)COc1ccc2c(-c3ccc(OC)cc3)cc(=O)oc2c1	106
CCOc1ccc2nc(/N=C/c3nc(-c4ccccc4)oc3O)sc2c1	113
CCOCC(=O)Nc1nc2ccc(C)cc2s1	103
O=C(NNc1nc2cc3c(cc2s1)OCCO3)c1ccccc1	94.1
O=C(Nc1nccs1)c1ccccn1	103
Cc1nc2ccc(OC(=O)c3ccccc3)cc2s1	126
Cc1ccc(C)c(-c2csc(NC(=O)c3cnccn3)n2)c1	98.3
O=C(Nc1c(F)cc(F)cc1Br)c1cc(-c2ccccc2)on1	110
O=C(CCN1CCC(c2ccccc2)C1)c1ccccc1 (configuration not stated)	82.5
O=C(CNC(=O)c1ccccc1F)OCc1csc(-c2ccccc2)n1	117
O=C(NCc1ccc2c(c1)OCO2)c1ccc(Cl)s1	98.2
C=CCc1ccc2oc(C(=O)OCC)cc(=O)c2c1O	125
CCc1ccc(C(C)NC(=O)C2CCCO2)cc1 (configuration not stated)	106
CC1=CC(=O)NP(=O)(Oc2ccc3ccccc3c2)N1 (configuration not stated)	107
O=C(NNc1nc2ccccc2s1)c1ccc(F)cc1	78
Cc1nc2ccc(NC(=O)COc3cccc(F)c3)cc2s1	101
COc1cc(/C=C2/C(=O)NN(c3cccc(C)c3)C2=O)ccc1OC(=O)c1ccco1	101
COc1cc(NC(=O)C/C(C)=N/NC(=O)c2cccs2)c(OC)cc1Cl	77.3
Cc1cccc2nc(CSc3nc4cc([N+](=O)[O-])ccc4s3)cn12	117
O=C(O)c1ccc(NCc2ccc(Br)cc2)cc1	115
CCCOC(=O)c1cc(-c2ccc(C=O)o2)ccc1Cl	100
O=C(CN1CCOCC1)N/N=C/c1ccc(-c2ccc(Br)cc2)o1	113
COC(=O)c1cc(-c2ccc(OC)cc2)on1	105
CCOC(=O)c1c(-c2ccccc2)csc1NC(=O)CCN1CCOCC1	78.9

SMILES	viability [%]
CCOC(=O)c1sc(NC(=O)CCN2CCOCC2)c(C(=O)OCC)c1C	96.3
CCOC(=O)Nc1cccc(OCC(=O)Nc2ccc(OC)cc2OC)c1	111
CCOC(=O)CNC(=O)N1c2ccccc2Sc2ccccc21	94.3
COc1cc(/C=N/Nc2ccc(Cl)c(C(=O)O)c2)ccc1OC(=O)c1ccco1	102
CC(C)CSc1nnc2c3ccccc3n(C)c2n1	97
Cc1ccc(/C(O)=C/c2nc3ccccc3oc2=O)cc1	81.1
COc1ccc(C(=O)COC(=O)c2ccc(Cl)nc2)c(OC)c1	113
O=C1CC(N2CCN(c3ccc(F)cc3)CC2)C(=O)N1Cc1ccccc1 (configuration not stated)	113
O=C(NNc1c(F)c(F)cc(F)c1F)c1cc2ccccc2oc1=O	83.4
Nc1ccc2cc(Br)ccc2c1	105
O=C(OCC(=O)N1CCCc2ccccc21)c1ccc(S(=O)(=O)C(F)F)cc1	113
O=C(C1CCN(C2CC(=O)N(Cc3ccccc3)C2=O)CC1)N1CCCCCC1 (configuration not stated)	103
Cc1cccc(OC(=O)c2ccc3nccnc3c2)c1	101
CCOC(=O)C1(CC2CCCCO2)CCN(Cc2nccn2-c2ccc(OC)cc2)CC1 (configuration not stated)	93.6
O=C(COc1ccc2ccccc2c1Br)N1CCCC1	107
C=CC(=O)Oc1ccc(N2Cc3ccccc3C2=O)cc1	105
CCOC(=O)Cn1nc(/C=C/c2ccccc2)ccc1=O	115
O=C1NC(Cc2c[nH]c3ccccc23)C(=O)N1CCOc1ccccc1 (configuration not stated)	92.5
CC(C)c1nnc(NC(=O)c2sc3ccccc3c2Cl)s1	107
CC(C)c1nnc(NC(=O)c2cc3cc(Br)ccc3oc2=O)s1	90.6
N/C(=N\OC(=O)c1cccs1)c1ccccc1	90.9
O=C(N/N=C/C=C/c1ccccc1)c1cccs1	120
O=C(OCC(=O)c1c[nH]c2ccccc12)c1ccc([N+](=O)[O-])s1	92.8
CCOC(=O)c1c(C)[nH]c(C)c1C(=O)COC(=O)c1ccc([N+](=O)[O-])s1	83.1
COC(=O)C1=C(N)OC2=C(C(=O)CC(C)(C)C2)C1c1cccnc1 (configuration not stated)	101

SMILES	viability [%]
CC1(C)CC(=O)C2=C(C1)OC(N)=C([N+](=O)[O-])C2c1ccc(C#N)s1 (configuration not stated)	108
COc1ccccc1NC(=O)CCN1CCN(c2ccc(Cl)cc2)CC1	114
O=[N+]([O-])c1ccc(CSc2nnc(-c3cccnc3)o2)cc1	94.9
CC1(c2nnc(-c3ccc(F)cc3)o2)CC(c2cccc(Cl)c2)=NO1 (configuration not stated)	102
COC(=O)CCn1c(C)cc(C(=O)COc2ccccc2C(N)=O)c1C	70.3
CCOC(=O)C(C)Oc1ccc(OCc2ccccc2)cc1 (configuration not stated)	77.2
CCCNC(=O)c1ccc(COc2ccc(C)cc2)o1	110
Cc1ccc(/C=C2\SC(N3CCCC3)=NC2=O)cc1	91.7
CCNC(=O)NC(=O)C(C)OC(=O)CCCSc1nc2ccccc2s1 (configuration not stated)	99.5
O=[N+]([O-])c1ccc(Nc2ccccc2)c2nonc12	95.5
O=[N+]([O-])c1ccc(Nc2ccccc2O)c2nonc12	79.9
CC1(c2nnc(-c3ccccc3)o2)CC(c2ccc(Cl)cc2)=NO1 (configuration not stated)	112
Cn1cccc1/C=N/NC(=O)c1ccncc1	109
C/C(=N/NC(=O)c1ccncc1)C1=C(O)CC(C)(C)CC1=O	120
O=[N+]([O-])c1cncc([N+](=O)[O-])c1Nc1ccccc1Cl	70.5
Cc1cccc(NC(=O)c2ccc(OC3CSC3)cc2)c1	87.2
O=C(N/N=C/c1ccc(OC(=O)c2cccs2)cc1)c1ccccn1	88.1
COc1ccc(Cc2nnc(SCc3ccc([N+](=O)[O-])cc3)o2)cc1	86.3
O=C(Nc1ccc2c(c1)CCC2)c1ccc(Br)o1	74.3
CC(OC(=O)c1ccc([N+](=O)[O-])s1)C(=O)NC1CCCCC1C (configuration not stated)	90.2
COc1cccc(NC(=O)c2ccc(Cn3cc([N+](=O)[O-])cn3)o2)c1	111
O=C(OCC(=O)N1CCC(c2ccccc2)=N1)c1ccc([N+](=O)[O-])s1	85.2
CC(=O)c1ccc(NC(=O)CCc2ccc(C)o2)cc1	92.8
CC(C)(C)C(=O)/C=C/Nc1ccccc1O	102
O=C(CC1CC2CCC1C2)NCc1cccs1 (configuration not stated)	100

SMILES	viability [%]
O=C(OCC(=O)N1CCc2ccccc2C1)c1cccc([N+](=O)[O-])c1	121
O=C(CCS(=O)(=O)c1ccc(Cl)cc1)Oc1ccc2c(c1)OCO2	110
CCc1cc(C=NC2CCCCC2)c(O)s1	82.6
Cc1ccc(CSc2nnc(-c3cccnc3)o2)cc1	105
Cc1ccccc1C1=N/C(=C/c2cccnc2)C(=O)O1	102
CCCc1nnc(NC(=O)c2cc3ccccc3oc2=O)s1	108
COc1cc(OC)c2c(OC)cccc2n1	107
CC(NC(=O)c1cc2ccccc2oc1=O)c1ccccc1 (configuration not stated)	110
Cc1ccc(C(C)NC(=O)c2cc3ccccc3oc2=O)cc1C (configuration not stated)	102
CCCc1cc(C(=O)Nc2cccc(C(C)=O)c2)no1	120
Cc1cc(OCC(=O)Nc2ccncc2)ccc1Br	119
CSC1=N/C(=C\c2ccc3c(c2)OCO3)C(=O)S1	116
COc1ccc2c(c1)sc(=N)n2C	74.8
Cc1ccc(NC(=O)C2COc3ccccc3O2)nc1 (configuration not stated)	94.7
COc1ccc(C(=O)Nc2nnc(C3=COCCO3)o2)cc1	105
O=C(Nc1nnc(C2=COCCO2)o1)c1ccc(F)cc1	81.9
O=c1oc2ccccc2c(Nc2ccccc2O)c1[N+](=O)[O-]	93.7
CCCn1c(CNc2ccccc2O)nc2ccccc21	75.4
Clc1ccc(OC2CCN(Cc3nc(CC4CC4)no3)CC2)cc1	90
CCCCOc1ccc(-c2nnn(C(C)C(=O)OCC)n2)cc1 (configuration not stated)	105
CCOC(=O)c1sc(NC(=O)CCN2CC(C)OC(C)C2)c(C(=O)OCC)c1C (configuration not stated)	82.6
CCc1nonc1NC(=O)COc1ccc(Cl)c(C)c1	126
